# Key:
# [1] = target: Sphingosine kinase 1 (Homo sapiens) (UniProt Q9NYA1); conditions: at 1 µM;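 also: mean SPHK1 inhibition value reported from the GSK PKIS kinase panel screen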
# [2] = target: T1, Sphingosine kinase 2 (Homo sapiens) (UniProt Q9NRA0); conditions: at 0.1 µM
# T1 sequence (whole entry): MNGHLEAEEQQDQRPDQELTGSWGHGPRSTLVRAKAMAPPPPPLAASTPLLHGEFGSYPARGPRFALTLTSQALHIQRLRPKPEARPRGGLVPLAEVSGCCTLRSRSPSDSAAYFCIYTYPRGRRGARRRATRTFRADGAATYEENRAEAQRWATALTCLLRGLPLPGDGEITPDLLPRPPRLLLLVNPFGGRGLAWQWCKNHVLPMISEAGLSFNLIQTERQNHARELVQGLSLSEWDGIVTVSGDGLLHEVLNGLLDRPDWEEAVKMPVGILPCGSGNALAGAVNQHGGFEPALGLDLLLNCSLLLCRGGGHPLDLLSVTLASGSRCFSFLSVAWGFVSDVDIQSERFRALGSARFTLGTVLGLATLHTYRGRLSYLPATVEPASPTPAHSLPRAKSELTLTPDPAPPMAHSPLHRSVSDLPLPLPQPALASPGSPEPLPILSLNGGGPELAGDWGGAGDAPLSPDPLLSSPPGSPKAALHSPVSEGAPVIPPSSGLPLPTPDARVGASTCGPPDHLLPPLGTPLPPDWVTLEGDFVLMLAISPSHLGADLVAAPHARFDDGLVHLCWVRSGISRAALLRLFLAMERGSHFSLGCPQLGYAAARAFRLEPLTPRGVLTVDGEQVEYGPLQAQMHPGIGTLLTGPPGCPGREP
# [3] = target: T1, Sphingosine kinase 2 (Homo sapiens); conditions: at 1 µM
# [4] = target: Casein kinase II subunit alpha (Homo sapiens) (UniProt P68400); conditions: at 0.1 µM
# Casein kinase II subunit alpha (Homo sapiens), sequence (P68400 whole entry, looked up): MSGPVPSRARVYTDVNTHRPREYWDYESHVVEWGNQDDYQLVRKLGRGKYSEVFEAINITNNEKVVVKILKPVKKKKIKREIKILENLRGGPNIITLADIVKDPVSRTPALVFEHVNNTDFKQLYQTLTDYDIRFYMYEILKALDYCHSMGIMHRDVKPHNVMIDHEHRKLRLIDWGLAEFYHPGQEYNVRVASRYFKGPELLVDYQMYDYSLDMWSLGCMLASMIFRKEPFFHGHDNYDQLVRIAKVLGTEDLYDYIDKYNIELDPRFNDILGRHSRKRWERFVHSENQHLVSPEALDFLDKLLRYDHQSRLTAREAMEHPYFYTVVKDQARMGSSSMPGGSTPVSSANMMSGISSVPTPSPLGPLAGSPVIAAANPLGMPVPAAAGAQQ
# [5] = target: Casein kinase II subunit alpha (Homo sapiens) (UniProt P68400); conditions: at 1 µM
# [6] = target: T2, Inhibitor of nuclear factor kappa-B kinase subunit alpha (Homo sapiens) (UniProt O15111); conditions: at 0.1 µM
# T2 sequence (whole entry): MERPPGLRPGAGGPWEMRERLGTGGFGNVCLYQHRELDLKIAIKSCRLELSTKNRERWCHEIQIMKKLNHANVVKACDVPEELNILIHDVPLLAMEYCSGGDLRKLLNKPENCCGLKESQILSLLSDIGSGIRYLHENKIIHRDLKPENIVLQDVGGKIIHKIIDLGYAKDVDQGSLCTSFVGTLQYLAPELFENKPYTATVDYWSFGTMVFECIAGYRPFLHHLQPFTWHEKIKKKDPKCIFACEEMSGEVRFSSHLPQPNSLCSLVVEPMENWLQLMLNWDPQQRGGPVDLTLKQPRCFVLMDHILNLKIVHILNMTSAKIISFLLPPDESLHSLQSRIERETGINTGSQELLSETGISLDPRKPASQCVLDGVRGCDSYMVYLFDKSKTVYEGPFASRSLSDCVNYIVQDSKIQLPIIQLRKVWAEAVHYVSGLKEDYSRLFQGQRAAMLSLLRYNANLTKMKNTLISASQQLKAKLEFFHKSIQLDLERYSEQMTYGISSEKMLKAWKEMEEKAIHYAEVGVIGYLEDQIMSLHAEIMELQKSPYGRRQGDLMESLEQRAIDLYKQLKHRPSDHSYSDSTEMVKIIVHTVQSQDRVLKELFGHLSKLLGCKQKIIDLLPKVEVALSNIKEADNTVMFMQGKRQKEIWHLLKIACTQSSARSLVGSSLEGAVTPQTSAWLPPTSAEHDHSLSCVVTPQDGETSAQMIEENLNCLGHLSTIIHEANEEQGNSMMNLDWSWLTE
# [7] = target: T2, Inhibitor of nuclear factor kappa-B kinase subunit alpha (Homo sapiens); conditions: at 1 µM
# [8] = target: T3, Inhibitor of nuclear factor kappa-B kinase subunit beta (Homo sapiens) (UniProt O14920); conditions: at 0.1 µM
# T3 sequence (whole entry): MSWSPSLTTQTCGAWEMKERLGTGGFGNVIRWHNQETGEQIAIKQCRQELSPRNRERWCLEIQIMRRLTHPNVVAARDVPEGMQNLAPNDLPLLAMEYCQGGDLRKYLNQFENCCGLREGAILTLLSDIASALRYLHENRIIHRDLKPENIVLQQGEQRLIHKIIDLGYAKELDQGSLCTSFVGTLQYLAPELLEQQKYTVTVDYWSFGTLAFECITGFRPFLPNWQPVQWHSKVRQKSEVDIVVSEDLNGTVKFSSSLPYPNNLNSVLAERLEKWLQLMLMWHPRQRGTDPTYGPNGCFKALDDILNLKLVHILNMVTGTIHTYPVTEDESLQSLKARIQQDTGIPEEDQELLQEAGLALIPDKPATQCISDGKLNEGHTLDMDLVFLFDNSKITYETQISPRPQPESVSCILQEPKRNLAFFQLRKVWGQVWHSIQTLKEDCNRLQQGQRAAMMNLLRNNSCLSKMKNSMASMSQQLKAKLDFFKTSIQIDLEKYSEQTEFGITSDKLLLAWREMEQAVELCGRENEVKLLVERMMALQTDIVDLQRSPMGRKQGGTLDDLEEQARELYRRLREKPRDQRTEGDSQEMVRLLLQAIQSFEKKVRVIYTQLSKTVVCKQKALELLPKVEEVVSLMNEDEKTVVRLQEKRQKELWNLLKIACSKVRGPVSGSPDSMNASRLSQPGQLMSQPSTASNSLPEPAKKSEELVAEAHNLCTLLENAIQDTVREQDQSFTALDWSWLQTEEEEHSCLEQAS
# [9] = target: T3, Inhibitor of nuclear factor kappa-B kinase subunit beta (Homo sapiens); conditions: at 1 µM
# [10] = target: T4, Inhibitor of nuclear factor kappa-B kinase subunit epsilon (Homo sapiens) (UniProt Q14164); conditions: at 0.1 µM
# T4 sequence (whole entry): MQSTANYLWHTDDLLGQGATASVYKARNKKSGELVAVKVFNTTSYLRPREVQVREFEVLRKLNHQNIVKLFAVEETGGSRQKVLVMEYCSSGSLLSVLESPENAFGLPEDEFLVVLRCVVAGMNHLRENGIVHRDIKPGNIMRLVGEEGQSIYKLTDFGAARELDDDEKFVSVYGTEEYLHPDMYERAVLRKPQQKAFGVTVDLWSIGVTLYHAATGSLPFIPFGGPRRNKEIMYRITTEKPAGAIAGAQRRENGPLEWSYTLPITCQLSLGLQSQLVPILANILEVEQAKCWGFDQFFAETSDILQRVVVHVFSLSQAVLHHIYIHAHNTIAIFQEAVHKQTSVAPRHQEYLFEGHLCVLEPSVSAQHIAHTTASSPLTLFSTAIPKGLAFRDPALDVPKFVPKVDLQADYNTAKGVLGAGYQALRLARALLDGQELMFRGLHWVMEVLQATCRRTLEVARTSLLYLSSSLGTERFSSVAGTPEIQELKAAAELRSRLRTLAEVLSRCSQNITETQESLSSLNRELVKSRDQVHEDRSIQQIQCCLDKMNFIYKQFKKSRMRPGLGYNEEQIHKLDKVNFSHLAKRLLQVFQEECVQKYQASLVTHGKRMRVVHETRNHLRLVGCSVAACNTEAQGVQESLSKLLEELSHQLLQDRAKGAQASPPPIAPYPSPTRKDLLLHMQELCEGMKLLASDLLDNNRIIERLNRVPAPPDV
# [11] = target: T4, Inhibitor of nuclear factor kappa-B kinase subunit epsilon (Homo sapiens); conditions: at 1 µM
# [12] = target: T5, Serine/threonine-protein kinase Nek1 (Homo sapiens) (UniProt Q96PY6); conditions: at 0.1 µM
# T5 sequence (whole entry): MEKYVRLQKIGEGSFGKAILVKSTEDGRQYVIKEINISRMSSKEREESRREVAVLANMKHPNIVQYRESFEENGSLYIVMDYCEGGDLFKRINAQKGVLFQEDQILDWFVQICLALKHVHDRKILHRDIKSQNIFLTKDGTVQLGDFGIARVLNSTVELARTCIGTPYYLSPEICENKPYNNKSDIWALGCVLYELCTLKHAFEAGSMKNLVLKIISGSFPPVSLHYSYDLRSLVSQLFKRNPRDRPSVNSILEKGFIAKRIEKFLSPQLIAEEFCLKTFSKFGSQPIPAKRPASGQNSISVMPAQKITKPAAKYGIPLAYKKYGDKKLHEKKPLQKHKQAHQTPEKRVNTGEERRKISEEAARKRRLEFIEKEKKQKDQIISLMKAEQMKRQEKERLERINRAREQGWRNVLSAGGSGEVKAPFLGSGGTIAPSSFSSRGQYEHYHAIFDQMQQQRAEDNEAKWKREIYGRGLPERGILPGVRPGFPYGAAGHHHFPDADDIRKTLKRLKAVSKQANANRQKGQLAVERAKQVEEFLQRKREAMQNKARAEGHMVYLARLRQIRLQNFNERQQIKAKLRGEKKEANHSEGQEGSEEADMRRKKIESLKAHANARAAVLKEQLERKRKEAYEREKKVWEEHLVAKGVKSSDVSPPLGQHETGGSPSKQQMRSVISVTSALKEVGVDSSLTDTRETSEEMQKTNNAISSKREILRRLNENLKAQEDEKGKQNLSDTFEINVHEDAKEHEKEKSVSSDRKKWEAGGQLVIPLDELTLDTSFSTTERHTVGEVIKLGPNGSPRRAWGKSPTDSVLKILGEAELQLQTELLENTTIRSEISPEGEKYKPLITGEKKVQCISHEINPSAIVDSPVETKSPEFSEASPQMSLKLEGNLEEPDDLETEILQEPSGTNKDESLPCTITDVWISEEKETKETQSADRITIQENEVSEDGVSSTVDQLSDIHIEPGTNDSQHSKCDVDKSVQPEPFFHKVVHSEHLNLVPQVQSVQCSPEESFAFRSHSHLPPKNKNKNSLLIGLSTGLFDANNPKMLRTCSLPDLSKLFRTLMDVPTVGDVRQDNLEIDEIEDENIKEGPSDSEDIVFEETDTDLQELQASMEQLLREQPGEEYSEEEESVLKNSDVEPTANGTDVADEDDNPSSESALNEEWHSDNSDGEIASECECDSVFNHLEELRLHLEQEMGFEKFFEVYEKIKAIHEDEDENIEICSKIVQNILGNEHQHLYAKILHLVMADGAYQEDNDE
# [13] = target: T5, Serine/threonine-protein kinase Nek1 (Homo sapiens); conditions: at 1 µM
# [14] = target: T6, Serine/threonine-protein kinase Nek2 (Homo sapiens) (UniProt P51955); conditions: at 0.1 µM
# T6 sequence (whole entry): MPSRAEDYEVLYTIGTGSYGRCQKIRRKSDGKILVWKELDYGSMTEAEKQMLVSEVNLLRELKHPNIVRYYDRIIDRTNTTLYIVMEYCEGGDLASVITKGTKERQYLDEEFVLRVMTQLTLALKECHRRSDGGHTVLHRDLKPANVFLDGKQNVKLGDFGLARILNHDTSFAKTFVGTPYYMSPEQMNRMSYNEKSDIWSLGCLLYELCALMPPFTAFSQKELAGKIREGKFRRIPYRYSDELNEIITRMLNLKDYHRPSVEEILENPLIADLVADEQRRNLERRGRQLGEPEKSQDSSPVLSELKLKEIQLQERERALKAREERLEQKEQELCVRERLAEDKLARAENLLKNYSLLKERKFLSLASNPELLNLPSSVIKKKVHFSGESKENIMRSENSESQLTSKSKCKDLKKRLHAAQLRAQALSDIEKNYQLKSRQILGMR
# [15] = target: T6, Serine/threonine-protein kinase Nek2 (Homo sapiens); conditions: at 1 µM
# [16] = target: Serine/threonine-protein kinase Nek6 (Homo sapiens) (UniProt Q9HC98); conditions: at 0.1 µM
# Serine/threonine-protein kinase Nek6 (Homo sapiens), sequence (Q9HC98 whole entry): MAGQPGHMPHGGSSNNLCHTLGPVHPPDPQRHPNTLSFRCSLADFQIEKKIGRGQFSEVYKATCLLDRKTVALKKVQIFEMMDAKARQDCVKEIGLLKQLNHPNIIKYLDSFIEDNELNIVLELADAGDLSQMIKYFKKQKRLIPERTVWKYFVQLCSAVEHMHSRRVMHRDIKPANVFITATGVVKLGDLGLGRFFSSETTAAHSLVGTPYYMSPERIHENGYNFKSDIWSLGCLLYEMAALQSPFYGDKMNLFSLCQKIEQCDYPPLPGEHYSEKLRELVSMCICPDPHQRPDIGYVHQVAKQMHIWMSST
# [17] = target: Serine/threonine-protein kinase Nek6 (Homo sapiens) (UniProt Q9HC98); conditions: at 1 µM
# [18] = target: Serine/threonine-protein kinase Nek7 (Homo sapiens) (UniProt Q8TDX7); conditions: at 0.1 µM
# Serine/threonine-protein kinase Nek7 (Homo sapiens), sequence (Q8TDX7 whole entry, looked up): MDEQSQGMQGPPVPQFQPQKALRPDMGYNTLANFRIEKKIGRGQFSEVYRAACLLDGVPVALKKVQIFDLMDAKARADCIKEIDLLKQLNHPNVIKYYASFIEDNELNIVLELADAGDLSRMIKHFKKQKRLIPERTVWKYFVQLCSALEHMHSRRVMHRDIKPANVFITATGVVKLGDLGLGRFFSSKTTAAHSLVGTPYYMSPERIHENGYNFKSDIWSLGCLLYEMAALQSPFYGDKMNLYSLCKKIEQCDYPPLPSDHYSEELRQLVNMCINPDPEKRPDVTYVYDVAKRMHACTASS
# [19] = target: Serine/threonine-protein kinase Nek7 (Homo sapiens) (UniProt Q8TDX7); conditions: at 1 µM
# [20] = target: T7, Serine/threonine-protein kinase Nek9 (Homo sapiens) (UniProt Q8TD19); conditions: at 0.1 µM;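 also: reported value is the mean percent inhibition of NEK9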
# T7 sequence (whole entry): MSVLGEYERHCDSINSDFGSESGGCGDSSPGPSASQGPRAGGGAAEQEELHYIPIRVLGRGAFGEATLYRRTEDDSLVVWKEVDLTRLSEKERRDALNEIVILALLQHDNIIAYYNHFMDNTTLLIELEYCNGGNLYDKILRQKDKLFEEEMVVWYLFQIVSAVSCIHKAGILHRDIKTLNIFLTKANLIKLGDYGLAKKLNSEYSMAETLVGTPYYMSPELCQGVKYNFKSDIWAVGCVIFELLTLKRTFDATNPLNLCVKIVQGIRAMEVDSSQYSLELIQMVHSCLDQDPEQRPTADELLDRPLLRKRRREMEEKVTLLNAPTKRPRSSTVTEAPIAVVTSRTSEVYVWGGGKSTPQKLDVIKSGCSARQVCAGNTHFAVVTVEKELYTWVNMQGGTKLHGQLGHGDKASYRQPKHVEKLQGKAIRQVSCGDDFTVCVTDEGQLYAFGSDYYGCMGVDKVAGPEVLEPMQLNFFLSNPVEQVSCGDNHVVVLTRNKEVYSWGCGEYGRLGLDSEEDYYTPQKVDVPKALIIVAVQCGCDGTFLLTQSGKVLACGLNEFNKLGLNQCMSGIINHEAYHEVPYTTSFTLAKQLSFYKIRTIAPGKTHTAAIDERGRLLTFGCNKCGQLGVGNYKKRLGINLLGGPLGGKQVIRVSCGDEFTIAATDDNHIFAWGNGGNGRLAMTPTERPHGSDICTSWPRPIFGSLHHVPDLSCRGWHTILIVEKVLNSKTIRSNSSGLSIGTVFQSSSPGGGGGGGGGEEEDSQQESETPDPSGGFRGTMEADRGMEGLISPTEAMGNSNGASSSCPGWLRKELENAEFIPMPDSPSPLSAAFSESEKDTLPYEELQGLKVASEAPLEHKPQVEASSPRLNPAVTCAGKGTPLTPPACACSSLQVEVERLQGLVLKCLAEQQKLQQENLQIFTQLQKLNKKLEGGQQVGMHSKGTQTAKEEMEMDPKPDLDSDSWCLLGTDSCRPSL
# Sphingosine kinase 1 (Homo sapiens), sequence (Q9NYA1 whole entry): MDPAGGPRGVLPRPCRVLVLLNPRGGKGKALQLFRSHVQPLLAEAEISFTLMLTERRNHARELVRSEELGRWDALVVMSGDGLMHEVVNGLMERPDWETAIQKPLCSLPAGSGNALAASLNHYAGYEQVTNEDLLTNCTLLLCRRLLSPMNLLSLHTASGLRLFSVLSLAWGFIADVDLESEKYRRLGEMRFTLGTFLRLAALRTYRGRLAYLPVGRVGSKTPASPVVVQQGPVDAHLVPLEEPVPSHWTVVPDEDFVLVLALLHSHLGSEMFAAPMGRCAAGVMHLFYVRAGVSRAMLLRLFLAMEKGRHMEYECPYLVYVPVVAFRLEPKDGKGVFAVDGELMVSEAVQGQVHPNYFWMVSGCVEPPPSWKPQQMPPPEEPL
smiles,measurement,setting,value
COc1cc2ncn(-c3cc(OCc4ccccc4C(F)(F)F)c(C(N)=O)s3)c2cc1OC,inhibition,[1],-5.26%
same,inhibition,[2],0.75%
same,inhibition,[3],-2%
same,inhibition,[4],7.47%
same,inhibition,[5],8.83%
same,inhibition,[6],9.42%
same,inhibition,[7],3.6%
same,inhibition,[8],5.69%
same,inhibition,[9],5.75%
same,inhibition,[10],6.51%
same,inhibition,[11],5.84%
same,inhibition,[12],3.95%
same,inhibition,[13],19.1%
same,inhibition,[14],6.41%
same,inhibition,[15],17.1%
same,inhibition,[16],0.15%
same,inhibition,[17],2.1%
same,inhibition,[18],3.29%
same,inhibition,[19],5.2%
same,inhibition,[20],16.7%
